Cycloheximide cs = counter-screen hit for Shiga toxin inhibitors, cycloheximide | max response, % | cell reporter, cycloheximide protein synthesis inhibition counterscreen | 12% of 300,000 active; in the data active means max response mostly above about 13%, no sharp cut-off; inactive means mostly below about 14%; further: read at 38.3 µM for the half of the compounds with a filed dose; 0% is about no effect
HCMV antiviral = inhibitors of human cytomegalovirus; HFF cells, HCMV-luciferase reporter, 72 h; hits give low values; activity change, negative = inhibition, % at 57.5 µM; 4.5% of 410,000 active; AID 1259415; in the data active means activity change below about -60%; inconclusive means no clear call, values can overlap the other calls; inactive means above about -39%; further: on the % scale 0 is the no-effect control and ±100 the full control effect
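Luciferase read-out from HCMV-luciferase-infected HFFs (MOI 1 PFU/cell) 72 h post infection at 37C; compounds added after 16 h cell attachment; activity normalized between buffer-only basal and Salinomycin (10uM) inhibitor controls.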
Shiga inhibitor = inhibitors of Shiga toxin in Vero cells; Vero cells, Shiga toxin protein synthesis inhibition reporter; 9.2% of 290,000 active; inhibition, % at 38.7 µM; in the data active means inhibition mostly above about 28%, no sharp cut-off; inactive means mostly below about 43%; further: 0% is about no effect
Pf growth 48h = P. falciparum growth inhibition at 48 hours (one generation). 5.9% of 310,000 active. P. falciparum luciferase growth in erythrocytes, 48 h. Potency, µM (titrated, usually from 28.7 µM), without a hit: top-dose activity change, negative = inhibition, most hits filed as inhibitors; further: potency means the concentration at half of the fitted maximal effect; on the % scale 0 is the no-effect control and ±100 the full control effect
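Luminescence readout; reporter = integrated firefly luciferase in P. falciparum. RBC culture at 2% hematocrit, 0.1% parasitemia final, 37 C/5% CO2; decreased signal taken as growth inhibition.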
Pf growth 96h = inhibits malaria parasite growth, 96 h; P. falciparum luciferase reporter growth, 96 h; Potency, µM (titrated, usually from 28.7 µM), for inactives: top-dose activity change, negative = inhibition, most hits filed as inhibitors; 6.9% of 320,000 active; further: potency means the concentration at half of the fitted maximal effect; on the % scale 0 is the no-effect control and ±100 the full control effect
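Readout is luminescence from an integrated firefly luciferase in P. falciparum. Red cells, 2% hematocrit and 0.05% parasitemia final, were cultured with compound through two parasite generations (96 hours) at 37 C, 5% CO2.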
The depositor's hits bear a star. An excerpt weighted towards active compounds, which were near 20% of everything screened. Unless noted, the call rests on the fitted dose curve; in most records, active means well fitted inhibition curve with a large enough effect; inconclusive means small, poorly fitted or top-dose-only effect, or another doubt; inactive means no such curve, though single readings can be large or run the other way.

What do the screens show for `COc1cc(OC)c(OC)cc1CNC(C)C(O)c1ccccc1` (configuration not stated)?
Cycloheximide cs: -4; HCMV antiviral: -17; Shiga inhibitor: -12; Pf growth 48h: -14%; Pf growth 96h: -19%

Results for COc1ccccc1Cc1nc2ccccc2nc1SCC(=O)N(C)c1ccc(F)cc1 ?
HCMV antiviral: -14

What do the screens show for `CCOc1cccc(/C=C/c2ccc3cccc(O)c3n2)c1OC`?
Cycloheximide cs: 52*; HCMV antiviral: -93*; Shiga inhibitor: 93*; Pf growth 48h: inconclusive; Pf growth 96h: inconclusive

What do the screens show for `COc1ccc(CC(=O)Nc2cccc(C(=O)NN3C(=O)c4ccccc4C3=O)c2C)cc1`?
Cycloheximide cs: -3; HCMV antiviral: inconclusive; Shiga inhibitor: -10; Pf growth 48h: 25%; Pf growth 96h: 10%

What do the screens show for `Cc1ccc(C)c(N(C)C(=O)c2cn(C)c(=O)c3ccccc23)c1`?
HCMV antiviral: -5

Results for COC(=O)c1cc(-c2c(C)oc3cc(OC)ccc3c2=O)c(C)o1 ?
Cycloheximide cs: 2; HCMV antiviral: -15; Shiga inhibitor: -14; Pf growth 48h: 0%

How did O=C(NCc1cccs1)Nc1ccc2c(c1)OCO2 do in these assays?
Cycloheximide cs: 40*; HCMV antiviral: 51; Shiga inhibitor: 69*; Pf growth 48h: 132%; Pf growth 96h: -2%

What do the screens show for `COC(=O)c1ccccc1OCCCOc1ccc(C=O)cc1OC`?
Cycloheximide cs: 37*; HCMV antiviral: 78; Shiga inhibitor: 86*; Pf growth 48h: 44%; Pf growth 96h: 139%

Results for COc1ccccc1CNC(=O)CCCN1C(=O)COc2ccc(C)cc21 ?
Cycloheximide cs: 8; HCMV antiviral: -2; Shiga inhibitor: 1; Pf growth 48h: -19%; Pf growth 96h: 9.3µM*

Results for CN(Cc1ccccc1)C(=S)Nc1ccc2nc3n(c(=O)c2c1)CCCCC3 ?
Cycloheximide cs: 1; HCMV antiviral: 24; Shiga inhibitor: -13; Pf growth 48h: inconclusive; Pf growth 96h: 14%

What do the screens show for `CCc1c(C#N)c(SCCC(=O)Nc2ccc(F)cc2)nc2c1C(=O)CC(C)(C)C2`?
Cycloheximide cs: -5; HCMV antiviral: -96*; Shiga inhibitor: -25; Pf growth 48h: inconclusive

Results for N#Cc1cc2ccccc2nc1SCc1ccccn1 ?
Cycloheximide cs: 59*; HCMV antiviral: 97; Shiga inhibitor: 147*; Pf growth 48h: 183%

What do the screens show for `CCCCOc1ccc(CN(CCO)CCO)cc1[N+](=O)[O-]`?
Cycloheximide cs: 50*; HCMV antiviral: 0; Shiga inhibitor: 125*; Pf growth 48h: 120%; Pf growth 96h: 71%

How did COCCCN1C(=O)C(=O)/C(=C(/O)c2ccc(OC)cc2)C1c1cccc(OC)c1 (configuration not stated) do in these assays?
Cycloheximide cs: -3; HCMV antiviral: -102*; Shiga inhibitor: -14; Pf growth 48h: -3%; Pf growth 96h: 25%

What do the screens show for `COC(=O)CC1C(=O)NC2CCCCC2N1C(=O)CCl` (configuration not stated)?
Cycloheximide cs: 1; HCMV antiviral: 4; Shiga inhibitor: 17; Pf growth 48h: inconclusive; Pf growth 96h: inconclusive

Results for CCOc1ccc(C(=O)/C=C/Nc2ccc(S(=O)(=O)N=C(N)N)cc2)cc1 ?
Cycloheximide cs: 23*; HCMV antiviral: -34; Shiga inhibitor: 62*; Pf growth 48h: 15%; Pf growth 96h: -91%

Results for COc1ccccc1NC(=O)/C(=C\c1cccnc1)NC(=O)c1ccc(C)cc1 ?
Cycloheximide cs: -2; HCMV antiviral: -39; Shiga inhibitor: -7; Pf growth 48h: -8%; Pf growth 96h: 10µM*

What do the screens show for `C[C@@H](N)C(=O)NC[C@H]1O[C@@H](n2cnc3c(N)ncnc32)[C@H](O)[C@@H]1O`?
HCMV antiviral: 3

Results for Cc1cccc(C(=O)NNC(=O)c2ccc(S(=O)(=O)N3CCOCC3)cc2)c1 ?
Cycloheximide cs: -4; HCMV antiviral: -75*; Shiga inhibitor: -10; Pf growth 48h: 5%; Pf growth 96h: inconclusive

How did COc1ccc(S(=O)(=O)N2CCCCC2)cc1NC(=O)Cc1cccs1 do in these assays?
HCMV antiviral: 0; Pf growth 48h: 12µM*; Pf growth 96h: inconclusive

What do the screens show for `Cc1ccc(CSc2nnc(C(F)(F)F)n2Cc2ccc(F)cc2)cc1`?
Cycloheximide cs: 16*; HCMV antiviral: 62; Shiga inhibitor: 21; Pf growth 48h: -3%; Pf growth 96h: 72%

How did CC(=O)c1cccc(NC(=S)N2CCN(CCN3C(=O)c4cccc5cccc(c45)C3=O)CC2)c1 do in these assays?
Cycloheximide cs: -8; HCMV antiviral: -79*; Shiga inhibitor: -3; Pf growth 48h: -6%; Pf growth 96h: 32%

Results for Cc1nc(SCc2ccc(C(=O)O)cc2)nc2c1CCCC2 ?
Cycloheximide cs: -4; HCMV antiviral: -61*; Shiga inhibitor: -24; Pf growth 48h: inconclusive; Pf growth 96h: 43%

What do the screens show for `Cc1cc(C(F)(F)F)nc(Nc2nc(C)c3ccccc3n2)n1`?
Cycloheximide cs: 10; HCMV antiviral: 2; Shiga inhibitor: -2; Pf growth 48h: 0%

What do the screens show for `CCOC(=O)c1c(/N=C/N(C)C)sc(/C=N/Nc2ccccc2)c1-c1ccc(Cl)cc1`?
Cycloheximide cs: -4; HCMV antiviral: inconclusive; Shiga inhibitor: -6; Pf growth 48h: 13µM*; Pf growth 96h: 3.3µM*

How did COc1ccc(CNC(=O)CN2C(=O)COc3ccc(S(=O)(=O)Nc4ccccc4)cc32)cc1 do in these assays?
HCMV antiviral: 3

How did Nc1nc(-c2cccnc2)nn1C(=O)c1ccc(F)cc1 do in these assays?
Cycloheximide cs: -1; HCMV antiviral: -18; Shiga inhibitor: 10; Pf growth 48h: 63%; Pf growth 96h: inconclusive

What do the screens show for `Cc1ccc(C(=O)c2c(N)c(-c3nc(-c4ccc5c(c4)OCO5)cs3)c3ccccn23)cc1C`?
HCMV antiviral: -2

Results for O=C(NNS(=O)(=O)c1ccc(Cl)cc1)c1sccc1-n1cccc1 ?
Cycloheximide cs: -3; HCMV antiviral: -10; Shiga inhibitor: -4; Pf growth 48h: 1%; Pf growth 96h: 44%

How did O=c1c(C=NCCN2CCNCC2)c(O)n(C2CCCCC2)c(=O)n1C1CCCCC1 do in these assays?
Cycloheximide cs: -4; Shiga inhibitor: -15; Pf growth 48h: 13µM*; Pf growth 96h: inconclusive

Results for O=C(CSc1nnc(CCCN2C(=O)c3cccc4cccc(c34)C2=O)n1-c1ccccc1)N1CCCCC1 ?
Cycloheximide cs: -4; HCMV antiviral: -33; Shiga inhibitor: -4; Pf growth 48h: 12µM*; Pf growth 96h: inconclusive

Source: PubChem BioAssay (National Center for Advancing Translational Sciences (NCATS))
